This is a sample that favours compounds with a hit; in the whole collection about 1.6% have one here.
KCNQ2 enhance – KCNQ2 (rat) channel potentiation; AID 2239; 0.54% of 310,000 active; CHO-K1 KCNQ2, FluxOR thallium flux fluorescence; hits give high values; O88943; B-score at 10 µM;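 active = fluorescence ratio B-score at least 3 SD of library B-scores, with initial fluorescence B-score within 3 of them, cut at about 5.3 in these data; same plate scores as AID 2156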;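 note: B-score of peak minus minimum over baseline fluorescence ratio after K+ and Tl+ stimulus; positive B-score means potentiation of KCNQ2 with more thallium influx and brighter signal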
KCNQ2 inh – blocks the rat KCNQ2 potassium channel; O88943; CHO-K1 KCNQ2, FluxOR thallium flux, 20 min; hits give low values; B-score at 10 µM; 1.1% of 310,000 active;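 active = fluorescence ratio B-score at most minus 3 library SDs, with starting brightness B-score within 2 library SDs, cut at about -5.5 in these data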
Each line names hits and unclear results; the compound was inactive in the other large screens.

Cc1ccc(NC(=O)c2sccc2SCc2cccc(C(F)(F)F)c2)cc1	KCNQ2 inh -6.8
Nc1nc(-c2ccccc2)c(-c2ccccc2)o1	none (no result: KCNQ2 enhance)
COc1ccc(CC(=O)Nc2cccc(-c3nnc(-c4ccc(C)cc4)o3)c2)cc1OC	none (no result: KCNQ2 enhance)
CC(C)CC(=O)NC(=S)Nc1cc(C(F)(F)F)ccc1N1CCOCC1	none (no result: KCNQ2 enhance)
COc1ccc(OC)c(CCNC(=O)c2ccc3c(c2)N(Cc2ccc(F)cc2)CCS3)c1	none (no result: KCNQ2 enhance)
COC(=O)c1ccccc1NC(=O)c1cc2sccc2n1C	KCNQ2 inh -6.13
Cc1ccccc1NC(=O)CSc1nnc(-c2ccoc2C)n1CCc1ccccc1	KCNQ2 inh -5.5
CC1CCCCN1C(=O)Nc1ccccc1Cl (configuration not stated)	none (no result: KCNQ2 enhance)
Oc1ccccc1-c1nc(NCCN2CCOCC2)c2ccccc2n1	KCNQ2 inh -8.2
O=C(N1CCC(n2nc(-c3ccccc3)oc2=O)CC1)C1(c2ccc(Cl)cc2)CC1	KCNQ2 inh -8.2
O=C(CN1C(=O)c2ccc([N+](=O)[O-])cc2C1=O)NC1CCCCCC1	none (no result: KCNQ2 enhance)
O=C(NCc1nnc2c(C(F)(F)F)cc(Cl)cn12)c1cccnc1	none (no result: KCNQ2 enhance)
Cc1cccc(NC(=O)c2nc(-c3ccccc3)n(-c3ccccc3)n2)c1C	KCNQ2 inh -8.18
CC1SC(=S)N(c2ccc(N(C)C)cc2)C1=O (configuration not stated)	none (no result: KCNQ2 enhance)
N=C1/C(=C/c2cccs2)C(=O)N=C2SN=C(SCc3ccccc3)N12	none
CCN(CC)c1ccc(NC(=O)CSc2ccsc2[N+](=O)[O-])c(C)c1	KCNQ2 enhance 5.47
O=C(NCCS(=O)(=O)NCc1ccccn1)c1ccccc1	none (no result: KCNQ2 enhance)
COc1cc(CCCN2C(=O)C(=O)NC[C@H]2Cc2cccc3ccccc23)cc(OC)c1OC	KCNQ2 enhance 9.6
CCCC(Oc1ccc(Br)cc1)c1nc2c3cc(OC)c(OC)cc3nc(=S)n2[nH]1 (configuration not stated)	none (no result: KCNQ2 enhance)
CCc1ccc2[nH]c(=O)c(C(c3nnnn3CC3CCCO3)N3CCCc4ccccc43)cc2c1 (configuration not stated)	KCNQ2 enhance 7.2
C/C(N)=C(/C#N)C(=O)COC(=O)c1ccccc1C(=O)c1ccc(C)cc1	none (no result: KCNQ2 enhance)
Cc1cc(Oc2ccccc2)nc(SCC(=O)Nc2ccccc2)n1	none (no result: KCNQ2 enhance)
C/C=C/c1ccc(OCCN2CCc3ccccc3C2)c(OC)c1	none (no result: KCNQ2 enhance)
CC1(C)Cc2c(C#N)c(NCC3CCCO3)nc(-c3ccco3)c2CO1 (configuration not stated)	none (no result: KCNQ2 enhance)
O=C1C2C(c3ccccc3)CC=CC2[C@H](c2cccc([N+](=O)[O-])c2)N1Cc1ccccc1 (some centres not stated)	none
O=C(c1cc(Cl)ccc1OCc1ccccc1)N1CCOCC1	none (no result: KCNQ2 enhance)
CCCNS(=O)(=O)/C=C/c1ccccc1	none
COc1ccc(NC(=O)NC2CCCc3ccccc32)cc1 (configuration not stated)	none (no result: KCNQ2 enhance)
CN(C)C/C=C(/c1ccc(Br)cc1)c1cccnc1	none
Cc1ccc(OCCSc2nc3ccccc3n2CC(=O)O)cc1	none
COc1ccc(OCC(=O)NCCCCCCNC(=O)COc2ccc(OC)cc2)cc1	none
Cc1ccc(S(=O)(=O)N2c3ccccc3OCC2C(C)(C)C)cc1 (configuration not stated)	none (no result: KCNQ2 enhance)
COC(=O)C1(Cc2cc(-c3ccc([N+](=O)[O-])cc3)no2)CCN(C(=O)OC(C)(C)C)CC1	none
CSc1ccc(S(=O)(=O)NCCOc2ccccc2C)cc1	none (no result: KCNQ2 enhance)
NC(=O)COC(=O)CC12CC3CC(CC(Br)(C3)C1)C2	none (no result: KCNQ2 enhance)
Cc1nc2c(C(=O)NCc3ccccc3Cl)c[nH]n2c(=O)c1Cl	none (no result: KCNQ2 enhance)
O=C(NCc1ccccc1)C1=C[C@@H](C2CCCCC2)C[C@@H](OCCCCO)O1	none (no result: KCNQ2 enhance)
COc1cc(CNS(=O)(=O)c2ccc3c(c2)CC(C)N3C(C)=O)cc(OC)c1OC (configuration not stated)	none (no result: KCNQ2 enhance)
Cc1ccc(C(=O)N/C(=C\c2cn(C)c3ccccc23)C(=O)N2CCOCC2)cc1	KCNQ2 inh -6.3
NC(=O)c1ccccc1NC(=O)c1cccc(C(=O)Nc2ccccc2C(N)=O)n1	none
C=CCN(c1ccccc1)S(=O)(=O)c1cccc(C(=O)NCC(c2ccc(F)cc2)N2CCOCC2)c1 (configuration not stated)	KCNQ2 inh -6
CCc1noc(C)c1C(=O)N(CC)CC(=O)Nc1ccccc1C(F)(F)F	none
CN1CCN(/C=C(\C#N)S(=O)(=O)c2ccc(Cl)cc2)CC1	none (no result: KCNQ2 enhance)
Cc1cc(S(=O)(=O)N2CCOCC2)ccc1OCC(=O)Nc1ccc(F)cc1F	none (no result: KCNQ2 enhance)
CC(=N\NC(=O)c1ccc([N+](=O)[O-])cc1)/C(=N/O)C(=O)Nc1ccccc1	KCNQ2 inh -5.79
CCOC(=O)c1cc(C)n(Cc2ccc(OCC)c(OC)c2)c1C	none (no result: KCNQ2 enhance)
CCOc1ccc2ccccc2c1CNc1nnnn1C	KCNQ2 inh -6.01
COc1ccc(OC)c(-c2cnc(OC(C)(C)C)nc2OC(C)(C)C)c1	KCNQ2 inh -5.74
Cc1ccc(-c2cc(C(=O)N3CCOCC3)c3ccccc3n2)cc1	none (no result: KCNQ2 enhance)

Bioassay records: PubChem BioAssay, Johns Hopkins Ion Channel Center
